# Data published in PubChem BioAssay (NCATS).
# Results filed as inconclusive are left out. Where a call stands in place of a potency, no number is given. Values without a mark were called inactive. The source made the active and inactive calls. Unless noted, calls follow the shape of the dose curve; as a rule, active = well fitted curve in the direction sought with a large enough effect; inconclusive = small, poorly fitted or top-dose-only effect, or another doubt; inactive = no such curve, though single readings can be large; an effect the other way counts as inactive or inconclusive.
# How the values were obtained:
# [1] = qHTS for Inhibitors of Plasmodium falciparum (DD2) proliferation (AID 504314);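 also: parasite DNA measured by SYBR Green fluorescence after red cell lysis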
# Summary of the method: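 Normalization used 0.29 uM artemisinin as full inhibition and DMSO as baseline. Parasitized erythrocytes were exposed to compounds for 72 h (37C, 5% CO2), then lysed with saponin/Triton buffer containing SYBR Green I.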
# [2] = qHTS for Inhibitors of Plasmodium falciparum (GB4) proliferation (AID 504315); also: nearly all actives have a fitted effect of over 50% in size
# Summary of the method: (§1)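 Parasite growth measured as SYBR Green DNA fluorescence (ex 485, em 535 nm) after overnight lysis following 72 h culture at 37 °C, 0.3% parasitemia, 2.5% hematocrit. Values normalized against DMSO and 0.29 uM artemisinin controls, with plate-stack correction.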
# [3] = qHTS for Inhibitors of Plasmodium falciparum (HB3) proliferation (AID 504318); also: nearly all actives have a fitted effect of over 60% in size
# Summary of the method: as §1
# [4] = qHTS for Inhibitors of Plasmodium falciparum (CP250) proliferation (AID 504320)
# Summary of the method: as §1
# [5] = molecular target: Atrial natriuretic peptide receptor 1 (Homo sapiens) (UniProt P16066); assay: Natriuretic polypeptide receptor (hNpr1) antagonism - Pilot CMLD screen (AID 1347052; calls by dose curve;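 also: cGMP level read as GloSensor luciferase luminescence after agonist stimulation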; also: potency is read from the fitted curve at half-maximal effect;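 as to activity change, negative = inhibition: HEK293 cells with hNpr1 stimulated by hNppA peptide at 0.1 nM; series mostly up to about 9.2 µM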)
# [6] = molecular target: Cytochrome P450 3A4 (Homo sapiens) (UniProt P08684); assay: qHTS Assay for Inhibitors and Substrates of Cytochrome P450 3A4 (AID 884); also: series mostly up to about 57 µM; nearly all actives have a fitted effect of over 50% in size
# Summary of the method: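 Luminescent readout of luciferin produced by CYP3A4 (20 nM) dealkylation of Luciferin-PPXE, 25 uM (its KM). NADPH-driven reaction ran 60 min at RT after 10 min compound preincubation; data scaled to 57 uM ketoconazole as 100% inhibition.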
# [7] = molecular target: Cytochrome P450 2D6 (Homo sapiens) (UniProt P10635); assay: qHTS Assay for Inhibitors and Substrates of Cytochrome P450 2D6 (AID 891);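 also: luciferin methyl ether substrate demethylated by CYP2D6 with NADPH regeneration; nearly all actives have a fitted effect of over 60% in size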
# Summary of the method: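 Luminescent read-out of luciferin formed by 5 nM human CYP2D6 demethylating 30 uM Luciferin-ME EGE (Km level) over 60 min at room temperature after NADPH regeneration addition. Data normalized to full inhibition by 1.43 uM quinidine.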
# [8] = molecular target: Cytochrome P450 2C19 (Homo sapiens) (UniProt P33261); assay: qHTS Assay for Inhibitors and Substrates of Cytochrome P450 2C19 (AID 899); also: nearly all actives have a fitted effect of over 60% in size; also: potency is read from the fitted curve at half-maximal effect
# Summary of the method: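 5 nM human CYP2C19 with 10uM Luciferin-H EGE (at KM) in 50mM KPO4, compound preincubated 10 min at 37C, then NADPH regeneration for 60 min at 37C. Luciferin read by luminescence after detection reagent; normalized to 57uM ketoconazole as full inhibition.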
# [9] = molecular target: Cytochrome P450 2C9 (Homo sapiens) (UniProt P11712); assay: qHTS Assay for Inhibitors and Substrates of Cytochrome P450 2C9 (AID 883); also: nearly all actives have a fitted effect of over 60% in size
# Summary of the method: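 Human CYP2C9 (10nM) with Luciferin-H at 100uM (its KM) in 25mM KPO4; compound preincubated 10 min at 37C, then NADPH regeneration for 60 min at 37C. Luciferin read by luminescence after detection reagent; normalized to 57uM sulphaphenazole as full inhibition.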
# Atrial natriuretic peptide receptor 1 (Homo sapiens), sequence (P16066 whole entry, looked up): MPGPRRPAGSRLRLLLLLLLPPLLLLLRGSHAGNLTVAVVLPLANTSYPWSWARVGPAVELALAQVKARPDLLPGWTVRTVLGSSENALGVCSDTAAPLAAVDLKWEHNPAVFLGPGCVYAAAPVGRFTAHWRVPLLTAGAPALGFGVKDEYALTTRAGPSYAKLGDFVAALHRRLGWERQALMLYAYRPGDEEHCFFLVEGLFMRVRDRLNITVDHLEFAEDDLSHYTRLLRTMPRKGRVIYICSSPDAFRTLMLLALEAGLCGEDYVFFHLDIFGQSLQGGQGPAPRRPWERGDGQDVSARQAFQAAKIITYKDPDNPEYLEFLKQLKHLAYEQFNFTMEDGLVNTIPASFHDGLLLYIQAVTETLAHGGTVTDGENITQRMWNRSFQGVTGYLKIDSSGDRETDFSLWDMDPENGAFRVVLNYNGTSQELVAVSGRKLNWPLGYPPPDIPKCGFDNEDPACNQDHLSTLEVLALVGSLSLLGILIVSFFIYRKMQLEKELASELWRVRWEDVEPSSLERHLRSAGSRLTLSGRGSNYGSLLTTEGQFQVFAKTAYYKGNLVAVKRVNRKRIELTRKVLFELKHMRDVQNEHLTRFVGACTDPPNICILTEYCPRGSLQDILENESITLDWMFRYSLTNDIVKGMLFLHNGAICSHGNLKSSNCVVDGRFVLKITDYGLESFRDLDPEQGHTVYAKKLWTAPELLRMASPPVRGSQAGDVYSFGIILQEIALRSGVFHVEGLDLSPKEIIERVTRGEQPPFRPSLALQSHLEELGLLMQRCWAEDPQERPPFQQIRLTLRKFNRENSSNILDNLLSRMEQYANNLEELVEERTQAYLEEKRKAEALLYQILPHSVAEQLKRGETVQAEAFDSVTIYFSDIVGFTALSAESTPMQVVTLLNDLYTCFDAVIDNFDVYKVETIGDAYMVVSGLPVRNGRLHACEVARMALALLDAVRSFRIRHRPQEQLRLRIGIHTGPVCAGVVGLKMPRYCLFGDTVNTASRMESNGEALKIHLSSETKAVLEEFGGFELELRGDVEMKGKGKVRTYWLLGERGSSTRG
# Cytochrome P450 3A4 (Homo sapiens), sequence (P08684 whole entry, looked up): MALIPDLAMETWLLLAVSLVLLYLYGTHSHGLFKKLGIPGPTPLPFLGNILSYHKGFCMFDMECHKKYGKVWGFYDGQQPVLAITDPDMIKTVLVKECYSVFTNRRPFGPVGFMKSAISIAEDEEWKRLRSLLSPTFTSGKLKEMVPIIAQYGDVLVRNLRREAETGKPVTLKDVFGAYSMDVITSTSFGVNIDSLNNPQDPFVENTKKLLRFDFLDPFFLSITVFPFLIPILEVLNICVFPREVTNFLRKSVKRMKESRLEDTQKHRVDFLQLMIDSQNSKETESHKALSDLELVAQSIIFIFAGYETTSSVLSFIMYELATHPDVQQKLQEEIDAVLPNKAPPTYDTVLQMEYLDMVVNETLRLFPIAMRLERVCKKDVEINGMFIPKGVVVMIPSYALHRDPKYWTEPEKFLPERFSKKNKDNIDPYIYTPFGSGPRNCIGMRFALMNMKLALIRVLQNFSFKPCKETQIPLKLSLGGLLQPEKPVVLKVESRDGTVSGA
# Cytochrome P450 2C19 (Homo sapiens), sequence (P33261 whole entry, looked up): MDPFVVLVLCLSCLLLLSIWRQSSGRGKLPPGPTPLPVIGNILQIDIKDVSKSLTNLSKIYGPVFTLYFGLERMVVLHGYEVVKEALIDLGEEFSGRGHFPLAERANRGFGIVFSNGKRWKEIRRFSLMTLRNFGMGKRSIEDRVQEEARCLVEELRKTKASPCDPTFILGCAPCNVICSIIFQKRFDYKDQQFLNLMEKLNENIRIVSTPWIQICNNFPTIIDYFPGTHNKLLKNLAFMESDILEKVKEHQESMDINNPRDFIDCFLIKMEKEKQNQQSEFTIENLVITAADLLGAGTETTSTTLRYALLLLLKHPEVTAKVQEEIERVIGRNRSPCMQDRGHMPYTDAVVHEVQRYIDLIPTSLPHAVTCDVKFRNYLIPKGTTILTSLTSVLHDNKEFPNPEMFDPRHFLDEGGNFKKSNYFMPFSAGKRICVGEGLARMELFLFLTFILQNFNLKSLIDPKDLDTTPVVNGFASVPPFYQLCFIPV
# Cytochrome P450 2D6 (Homo sapiens), sequence (P10635 whole entry, looked up): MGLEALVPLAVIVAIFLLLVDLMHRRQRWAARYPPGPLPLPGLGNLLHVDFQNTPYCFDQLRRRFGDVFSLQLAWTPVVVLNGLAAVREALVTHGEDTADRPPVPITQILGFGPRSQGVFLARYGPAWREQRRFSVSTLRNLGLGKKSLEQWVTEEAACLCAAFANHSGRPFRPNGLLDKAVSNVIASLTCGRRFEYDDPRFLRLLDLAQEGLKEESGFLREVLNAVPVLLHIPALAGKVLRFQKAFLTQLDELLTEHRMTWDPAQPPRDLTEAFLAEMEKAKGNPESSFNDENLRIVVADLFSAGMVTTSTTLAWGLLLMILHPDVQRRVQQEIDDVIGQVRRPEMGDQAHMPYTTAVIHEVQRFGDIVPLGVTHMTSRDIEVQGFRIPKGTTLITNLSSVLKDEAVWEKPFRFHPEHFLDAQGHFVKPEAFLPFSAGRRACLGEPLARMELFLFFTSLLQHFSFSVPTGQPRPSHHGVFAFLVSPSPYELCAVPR
# Cytochrome P450 2C9 (Homo sapiens), sequence (P11712 whole entry, looked up): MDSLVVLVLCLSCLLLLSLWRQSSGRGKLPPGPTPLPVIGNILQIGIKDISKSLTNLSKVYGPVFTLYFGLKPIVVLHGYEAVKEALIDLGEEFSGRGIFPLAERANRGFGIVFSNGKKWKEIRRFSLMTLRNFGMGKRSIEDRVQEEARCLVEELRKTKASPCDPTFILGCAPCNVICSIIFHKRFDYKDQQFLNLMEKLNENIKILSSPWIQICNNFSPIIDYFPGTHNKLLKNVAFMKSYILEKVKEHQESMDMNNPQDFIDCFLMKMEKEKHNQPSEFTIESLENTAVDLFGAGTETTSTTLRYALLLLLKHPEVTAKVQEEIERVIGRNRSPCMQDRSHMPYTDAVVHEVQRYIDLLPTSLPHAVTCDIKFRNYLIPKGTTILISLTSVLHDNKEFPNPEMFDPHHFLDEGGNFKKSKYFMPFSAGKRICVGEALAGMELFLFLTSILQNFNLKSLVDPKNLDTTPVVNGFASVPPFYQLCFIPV
smiles,measurement,setting,value
COc1cc(OC)c([C@@H]2O[C@H](CO)[C@@H](O)[C@H](O)[C@@H]2O)c(OC)c1,Potency,[1],inactive
same,Potency,[2],inactive
same,Potency,[3],inactive
same,Potency,[4],inactive
same,Potency,[5],inactive
COc1ccc(-c2nc3c(c4c2C[C@H](c2ccccc2)OC4)CN(C(=O)NCc2ccco2)CC3)c(C)c1,"activity, negative = inhibition",[1],-0.324% [at 1.12 µM]
same,Potency,[2],inactive
same,Potency,[3],inactive
same,Potency,[4],inactive
same,Potency,[5],inactive
CC(=O)OC[C@H]1O[C@H](CC=NO[C@@H](C)c2cc(-c3c(C)cc(C)cc3C)no2)C=C[C@@H]1OC(C)=O,Potency,[1],inactive
same,Potency,[2],inactive
same,Potency,[3],inactive
same,Potency,[4],inactive
same,Potency,[5],inactive
COC(=O)N1[C@H]2CC[C@@]3(C)C=C(C)O[C@]1(C)C3c1ccccc12,Potency,[1],inactive
same,Potency,[2],inactive
same,Potency,[3],inactive
same,Potency,[4],inactive
same,Potency,[5],inactive
COC(=O)[C@@]1(C=C[C@@H](C)[C@H](OC)c2ccccc2Br)[C@@H]2OCCC[C@@H]21,Potency,[1],inactive
same,Potency,[2],inactive
same,Potency,[3],inactive
same,Potency,[4],inactive
same,Potency,[5],inactive
COC(=O)[C@H](COC(C)(C)C)NC(=O)O[C@@H]1C(=O)c2ccc(OC)cc2O[C@H]1c1cccc(C(F)(F)F)c1,Potency,[1],inactive
same,Potency,[2],inactive
same,Potency,[3],inactive
same,Potency,[4],inactive
same,Potency,[5],inactive
CC=C[C@@H]1Oc2ccc(OC)cc2N2C(=O)[C@H](C)[C@@H](OCOC)[C@H]12,Potency,[1],inactive
same,Potency,[2],inactive
same,Potency,[3],inactive
same,Potency,[4],inactive
same,Potency,[5],inactive
COC(=O)C1=C(C(=O)OC)[C@@H]2N(C)c3ccccc3[C@@]23C[C@@H](C(=O)OC)N(C(=O)c2ccc(Br)cc2)C3=N1,Potency,[1],inactive
same,Potency,[2],inactive
same,Potency,[3],inactive
same,Potency,[4],inactive
same,Potency,[5],inactive
C=CC1=C2C=C(C3CC3)N(CC(C)C)C=C2C(=O)C(C)(OC(=O)c2ccco2)C1=O (stereo not given),"activity, negative = inhibition",[1],-0.305% [at 1.12 µM]
same,Potency,[2],inactive
same,Potency,[3],inactive
same,Potency,[4],inactive
same,Potency,[5],inactive
CC(=O)C1=C(C)N(Cc2ccco2)C(=O)NC1c1ccccc1 (stereo not given),Potency,[1],inactive
same,Potency,[2],inactive
same,Potency,[3],inactive
same,Potency,[4],inactive
same,Potency,[5],inactive
COC(=O)CCC(=O)OC1(C)C(=O)C=C2C=C(C3CC3)N(Cc3ccc(OC)cc3)C=C2C1=O (stereo not given),Potency,[1],inactive
same,Potency,[2],inactive
same,Potency,[3],inactive
same,Potency,[4],inactive
same,Potency,[5],inactive
CCC(=O)C[C@@H](NC(=O)OC)c1ccc(F)cc1,Potency,[1],inactive
same,Potency,[2],inactive
same,Potency,[3],inactive
same,Potency,[4],inactive
same,Potency,[5],inactive
COC(=O)C1=C(C)N(Cc2ccccc2)C(=O)NC1c1cccc(C(F)(F)F)c1 (stereo not given),Potency,[1],inactive
same,Potency,[2],inactive
same,Potency,[3],inactive
same,Potency,[4],inactive
same,Potency,[5],inactive
COC(=O)N[C@@H](C=Cc1ccccc1)C[N+](=O)[O-],Potency,[1],inactive
same,Potency,[2],inactive
same,Potency,[4],inactive
same,Potency,[5],inactive
C#CCN1C(=O)CC[C@@]23C1=NC(C(=O)OC)=C(C(=O)OC)[C@@H]2N(CC=C(C)C)c1ccccc13,Potency,[1],inactive
same,Potency,[2],inactive
same,Potency,[3],inactive
same,Potency,[4],inactive
same,Potency,[5],inactive
CC(=O)c1ccc(OCc2ccccc2)c(C)c1O,"activity change, negative = inhibition",[6],-20.5% [at 11.4 µM]
same,"activity change, negative = inhibition",[7],-4.53% [at 11.4 µM]
same,Potency,[8],0.0501 µM (active)
same,Potency,[1],inactive
same,Potency,[2],inactive
same,Potency,[3],inactive
same,Potency,[4],inactive
same,Potency,[5],inactive
C=CC(=O)N1C(=O)c2ccccc2S1(=O)=O,Potency,[1],inactive
same,Potency,[2],inactive
same,Potency,[3],inactive
same,Potency,[4],inactive
same,Potency,[5],2.99 µM (active)
CC(=O)C1=C(C)N(CCC=Cc2ccccc2)C(=O)NC1c1ccccc1 (stereo not given),Potency,[1],inactive
same,Potency,[2],inactive
same,Potency,[3],inactive
same,Potency,[4],inactive
same,Potency,[5],inactive
C#CCCCON=C1C[C@@H](O)[C@@H](O)[C@@H]2[C@H]3C(=O)N(C(C)(C)C)C(=O)[C@@H]3CC[C@H]12,Potency,[1],inactive
same,Potency,[2],inactive
same,Potency,[3],inactive
same,Potency,[4],inactive
same,Potency,[5],inactive
Cn1c(-c2ccccc2)c(O)c(=O)c2ccccc21,"activity change, negative = inhibition",[9],-1.19% [at 11.4 µM]
same,"activity change, negative = inhibition",[6],-14.6% [at 11.4 µM]
same,"activity change, negative = inhibition",[7],4.63% [at 11.4 µM]
same,"activity, negative = inhibition",[8],50% [at 11.4 µM]
same,Potency,[1],inactive
same,Potency,[2],inactive
same,Potency,[3],inactive
same,Potency,[4],inactive
same,Potency,[5],inactive
CC(C)OC(=O)[C@H](C)NC(=O)N1CCc2nc(-c3ccccc3)c3c(c2C1)CO[C@@H](C)C3,Potency,[1],inactive
same,Potency,[2],inactive
same,Potency,[4],inactive
same,Potency,[5],inactive
CC(C)CON=C1C[C@@H](O)[C@@H](O)[C@@H]2[C@H]3C(=O)N(Cc4ccccc4)C(=O)[C@@H]3CC[C@@H]12,Potency,[1],inactive
same,Potency,[2],inactive
same,Potency,[3],inactive
same,Potency,[4],inactive
same,Potency,[5],inactive
COC[C@@H](O)[C@H]1OCc2cc(OC)ccc2[C@H]1C=Cc1ccccc1,Potency,[1],inactive
same,Potency,[2],inactive
same,Potency,[3],inactive
same,Potency,[4],inactive
same,Potency,[5],inactive
